Compound activity from PubChem.
A selection: hits, their analogues and other compounds. The true share with any hit is near 14%.
HSD17B inh – qHTS Assay for Inhibitors of HSD17B4, hydroxysteroid (17-beta) dehydrogenase 4; recombinant HSD17B10, NADH fluorescence kinetic; 3-hydroxyacyl-CoA dehydrogenase type-2 (Homo sapiens), Q99714; Potency, µM (titrated, usually from 57.1 µM), inactives show top-dose activity change, negative = inhibition, most hits filed as inhibitors; hit rate 7.6% among 75,000;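 also: the protocol describes HADH2 (HSD17B10) and not the HSD17B4 of the title; potency is read from the fitted curve at half-maximal effect; % is scaled to controls: 0 for no effect and ±100 for the full control effect; nearly all actives have a fitted effect of over 70% in size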
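20 nM HADH2, pH 9.0 Tris/Tween; cpd preinc 15 min RT; start w/ 1 mM NAD+ + 90 uM b-hydroxybutyryl-CoA; kinetic fluor ex360/em450 q30s x 4 min; delta last-first.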
AID923 – qHTS Assay for Allosteric/Competitive Inhibitors of Caspase-1: Spectroscopic Profiling in AFC Spectral Region; compound fluorescence, AFC spectral region (405/520 nm); Potency, µM (doses to about 57.5 µM), for inactives: at the highest dose fluorescence increase, most hits filed as activators; hit rate 1.1% among 75,000; AID 923, 2007; also: potency is read from the fitted curve at half-maximal effect; 0% is about no effect
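Titrations up to 57 uM read every 20 sec for 3 min (405/520 nm) with 50 nM caspase 1 and 5 uM Ac-WEHD-AFC, pH 7.5 HEPES buffer. Fluorescence-vs-time intercept gave baseline, scaled against on-plate AFC standard.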
A350 autofl – qHTS Assay for Spectroscopic Profiling in A350 Spectral Region. Compound autofluorescence, 340/450 nm, Alexa 350 dye-equivalents; hits give high values. hit rate 11% among 59,000. AID 590, 2007. max dye-equivalent concentration, M; in the data active = max dye-equivalent concentration above about 10 nM; inconclusive = mostly about 1.1 nM to 9.6 nM
CRE-bla Fsk – Cell signaling CRE-BLA (Fsk stim) | CHO CRE-bla reporter (cAMP response element driving beta-lactamase), forskolin EC10, beta-lactamase ratio | Potency, µM (titrated, usually from 38.2 µM), without a hit: at the highest dose activity change, negative = inhibition, actives largely listed as activators | hit rate 2.5% among 71,000; active = well fitted activation curve with a large enough effect in the signal ratio, with a control signal flat, not every such curve was filed as active; inconclusive = small, poorly fitted or top-dose-only effect, or effect the other way, or a change in a side signal; the % refers to the signal ratio; also: potency is read from the fitted curve at half-maximal effect; % of control where 0% means no effect
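Modulation of forskolin signalling: compounds in titration series added with EC10 NKH 477 to CHO cells carrying a CRE-driven beta-lactamase reporter, 3 h, 37C. CCF4 FRET ratio (460/530 nm, ex 405 nm) gives %activity and AC50.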
HADH2 inhib – qHTS Assay for Inhibitors of HADH2 (Hydroxyacyl-Coenzyme A Dehydrogenase, Type II) | 3-hydroxyacyl-CoA dehydrogenase type-2 (Homo sapiens), Q99714 | recombinant HADH2, NADH fluorescence, beta-hydroxybutyryl-CoA | Potency, µM (top dose mostly 57.1 µM), inactives show at the top dose activity change, negative = inhibition, hits mostly inhibitors | hit rate 3.4% among 73,000; also: potency is read from the fitted curve at half-maximal effect; % is scaled to controls: 0 for no effect and ±100 for the full control effect; nearly all actives have a fitted effect of over 60% in size
Target sequence (Q99714 whole entry, looked up, one chain of several): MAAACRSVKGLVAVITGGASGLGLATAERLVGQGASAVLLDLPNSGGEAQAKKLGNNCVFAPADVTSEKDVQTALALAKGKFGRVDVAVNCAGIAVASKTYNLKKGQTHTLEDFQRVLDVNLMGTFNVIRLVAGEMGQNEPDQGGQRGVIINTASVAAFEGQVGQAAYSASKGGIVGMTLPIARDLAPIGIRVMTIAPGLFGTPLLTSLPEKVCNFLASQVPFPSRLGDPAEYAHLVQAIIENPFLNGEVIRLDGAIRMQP
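NADH fluorescence (ex 360/em 450 nm) read every 30 s for 4 min; activity taken as last-minus-first time point difference. Enzyme 20 nM, NAD+ 1 mM, beta-hydroxybutyryl-CoA 90 uM, pH 9.0 Tris buffer.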
4-MU autofl – qHTS Assay for Spectroscopic Profiling in 4-MU Spectral Region; AID 589, 2007; max dye-equivalent concentration, M; compound autofluorescence, 340/450 nm, 4-MU equivalents; hits give high values; hit rate 11% among 59,000; in the data active = max dye-equivalent concentration above about 10 nM; inconclusive = mostly about 1.1 nM to 9.6 nM
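Compounds in 100 mM Tris, pH 8.0, incubated 15 min at room temperature, then fluorescence read at 340 nm excitation/450 nm emission. Signal converted to 4-MU dye-equivalent concentration using an on-plate six-point 4-MU standard curve.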
* = called active by the depositor; [ ] = another dose, or the depositor's remark. Unless noted, calls follow the shape of the dose curve; as a rule, active = well fitted curve in the direction sought with a large enough effect; inconclusive = small, poorly fitted or top-dose-only effect, or another doubt; inactive = no such curve, though single readings can be large; an effect the other way counts as inactive or inconclusive.

For COc1cc(-c2c(C#N)c(N)nc(SCc3ccncc3)c2C#N)cc(OC)c1OC the results were HSD17B inh -6%, AID923 0%, A350 autofl inactive, CRE-bla Fsk -3%, HADH2 inhib inconclusive and 4-MU autofl inactive.
Cc1cccc(-c2nc(CS(=O)CC(=O)NC3CCCC3)c(C)o2)c1 (stereo unspecified) was read as HSD17B inh -2%, AID923 0%, CRE-bla Fsk -5% and HADH2 inhib -17%.
`NC(=O)C[C@H](N)C(N)=O` gave HSD17B inh 8%[11.4 µM], AID923 -6%[11.5 µM], A350 autofl inactive, CRE-bla Fsk 7%[7.6 µM], HADH2 inhib 3%[11.4 µM] and 4-MU autofl inactive.
CCC(C)(C)n1nnnc1C(c1cc2cccc(C)c2[nH]c1=O)N1CCCC1 (stereo unspecified) was read as HSD17B inh -17%, AID923 5%, A350 autofl 1.1e-08M*, CRE-bla Fsk -24%, HADH2 inhib -4% and 4-MU autofl 1e-08M*.
Screening CC1C(=O)CCC2[C@]1(C)CCC1[C@]2(C)CC[C@@]2(C)C3CC(C)(C)CC[C@]3(C)CC[C@@]12C (stereo partly specified) returned HSD17B inh 2% and AID923 0%.
For CC1(C)Cc2c(c(N3CCOCC3)nc3sc4c(=O)[nH]cnc4c23)CS1 the results were A350 autofl 1.9e-08M* and 4-MU autofl 1.5e-08M*.
Screening Cc1nn(-c2ccc(F)cc2F)c2c1-c1nc(N3CCCC3)ncc1CC2 returned HSD17B inh 25µM*, AID923 1%, A350 autofl 2.3e-07M*, CRE-bla Fsk inconclusive, HADH2 inhib inconclusive and 4-MU autofl 2.1e-07M*.
c1cncc(-c2nc3ccccc3o2)c1 was read as HSD17B inh 20µM*, AID923 -1%, A350 autofl inactive, CRE-bla Fsk inconclusive, HADH2 inhib -13% and 4-MU autofl inactive.
Cc1oc2ccccc2c1-c1cn2c(n1)SCC2 was read as HSD17B inh inactive, AID923 8%, A350 autofl 5.1e-08M*, CRE-bla Fsk -13%, HADH2 inhib inconclusive and 4-MU autofl 4.4e-08M*.
CN(C)CCCN1c2ccccc2C(C)(C)c2ccccc21 was read as HSD17B inh -2%[11.4 µM], AID923 8%[11.5 µM], A350 autofl inactive, CRE-bla Fsk -6%[7.6 µM], HADH2 inhib 7%[11.4 µM] and 4-MU autofl inactive.
`COC(=O)c1oc2ccc(Br)cc2c1NC(=O)c1ccccc1` gave HSD17B inh inconclusive, AID923 -1%, A350 autofl 1.1e-08M*, CRE-bla Fsk 1%, HADH2 inhib inconclusive and 4-MU autofl inconclusive.
COc1ccccc1C(=O)NCCCN1CCCC1=O was read as HSD17B inh 7%, AID923 -1%, A350 autofl inconclusive, CRE-bla Fsk 0%, HADH2 inhib -6% and 4-MU autofl inconclusive.
For Cc1ccc(CSc2nc3c(c(=O)[nH]2)CCC3)cc1 the results were HSD17B inh -1%, AID923 0%, CRE-bla Fsk 4% and HADH2 inhib -3%.
For CCCCCCCCCCCCC/C=C\[C@@H](O)[C@H](CO)NC(C)=O the results were HSD17B inh -11%, AID923 -2%, CRE-bla Fsk -8% and HADH2 inhib -1%.
`CCOC(=O)c1sc(NC(=O)CSc2n[nH]c(-c3ccccc3)n2)c(C#N)c1C` gave HSD17B inh 25µM*, AID923 -2%, A350 autofl 1.7e-08M*, CRE-bla Fsk 19%, HADH2 inhib 0.79µM* and 4-MU autofl 1.2e-08M*.
